Screening results deposited in PubChem by National Center for Advancing Translational Sciences (NCATS).
DT40 TDP1 no CPT – qHTS for Inhibitors of human tyrosyl-DNA phosphodiesterase 1 (TDP1): qHTS in cells in absence of CPT; AID 686978, 2013; Potency, µM (doses to about 46.2 µM), for the others: at the top dose activity change, negative = growth inhibition, actives largely listed as inhibitors; DT40 Tdp1-/- hTDP1 cells, no CPT, ATP luminescence, 48 h; 420,000 compounds, 15% hits; note: potency is the fitted concentration of half-maximal effect; nearly all actives have a fitted effect of over 55% in size
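Camptothecin absent (DMSO only). Human TDP1-complemented DT40 knockout cells, 400 cells/well, 37 °C for minimum 48 hr; ATP measured via CellTiter-Glo, 30 min dark incubation, luminescence.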
DT40 TDP1 CPT – qHTS for Inhibitors of human tyrosyl-DNA phosphodiesterase 1 (TDP1): qHTS in cells in presence of CPT; AID 686979, 2013; 420,000 compounds, 12% hits; chicken DT40 Tdp1-/-;hTDP1 cells + 20 nM CPT, ATP luminescence, 48 h; Potency, µM (titrated, usually from 46.2 µM), inactives show top-dose activity change, negative = growth inhibition, actives largely listed as inhibitors; note: potency is the fitted concentration of half-maximal effect; nearly all actives have a fitted effect of over 55% in size
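Chicken DT40 Tdp1-/- cells complemented with human TDP1, 400 cells/well, exposed to compounds plus 20 nM camptothecin for at least 48 h at 37 C; viability read as ATP content by CellTiter-Glo luminescence.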
TDP1 inh – qHTS Assay for Inhibitors of Tyrosyl-DNA Phosphodiesterase (TDP1). 350,000 compounds, 0.28% hits. recombinant TDP1, AlphaScreen DNA substrate cleavage. Tyrosyl-DNA phosphodiesterase 1 (Homo sapiens), Q9NUW8. Potency, µM (top dose mostly 130 µM), for the others: at the top dose activity change, negative = inhibition, hits mostly inhibitors; note: potency is the fitted concentration of half-maximal effect; nearly all actives have a fitted effect of over 40% in size
Target sequence (Q9NUW8 whole entry, looked up): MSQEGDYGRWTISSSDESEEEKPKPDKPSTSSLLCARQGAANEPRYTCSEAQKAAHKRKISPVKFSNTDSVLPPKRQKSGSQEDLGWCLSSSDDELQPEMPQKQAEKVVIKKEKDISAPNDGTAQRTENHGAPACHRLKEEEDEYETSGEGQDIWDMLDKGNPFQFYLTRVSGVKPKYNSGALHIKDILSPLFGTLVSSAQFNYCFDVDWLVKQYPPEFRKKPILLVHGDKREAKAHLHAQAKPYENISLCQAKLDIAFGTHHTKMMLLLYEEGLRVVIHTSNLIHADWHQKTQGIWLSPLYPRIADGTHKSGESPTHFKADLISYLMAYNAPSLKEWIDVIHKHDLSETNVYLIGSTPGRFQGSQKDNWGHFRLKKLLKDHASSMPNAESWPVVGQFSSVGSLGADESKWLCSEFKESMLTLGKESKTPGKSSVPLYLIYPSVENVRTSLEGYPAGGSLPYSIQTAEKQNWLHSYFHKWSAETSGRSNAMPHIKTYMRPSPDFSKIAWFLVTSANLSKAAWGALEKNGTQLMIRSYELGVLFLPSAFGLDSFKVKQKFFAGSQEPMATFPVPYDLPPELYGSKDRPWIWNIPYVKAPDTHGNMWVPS
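Recombinant E. coli-expressed Tdp1 (1 nM) preincubated with compound 15 min at RT, then 5'-biotin/3'-phosphotyrosine-FITC DNA substrate (15 nM) added for 5 min. AlphaScreen beads (10 ug/ml) added, 10 min RT; tyrosine-FITC cleavage read as signal loss.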
Giardia killer – Small Molecules that selectively kill Giardia lamblia: qHTS; 340,000 compounds, 0.15% hits; activity change, % at 7.66 µM, hits read low; AID 540267, 2011; Giardia lamblia trophozoite viability; in the data active = activity change below about -80%; inconclusive = between about -30% and that limit;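 note: parasites exposed to compound for two days anaerobically before the ATP read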
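Viability, read as ATP luminescence: trophozoites at 100 cells/well, compound added, 48 hrs anaerobic at 37 deg C, then 15-30 min room-temperature development before reading.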
ELG1 DNA repair – qHTS screen for small molecules that inhibit ELG1-dependent DNA repair in human embryonic kidney (HEK293T) cells expressing luciferase-tagged ELG1 | HEK293T ELG1-luciferase reporter, luminescence, 16 h; DNA damage induced by 5-fluorouridine | Potency, µM (highest dose often 46.1 µM), for inactives: top-dose activity change, negative = inhibition, actives largely listed as inhibitors | 330,000 compounds, 2.3% hits | AID 504467, 2011; note: potency is the fitted concentration of half-maximal effect; nearly all actives have a fitted effect of over 55% in size
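DMSO vehicle served as the neutral condition. Each well held 2,000 cells given 5-fluorouridine plus compound; after 16 hr at 37 °C/5% CO2, ONE-Glo was added and luciferase measured 30 min later.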
IL1B secr inh – qHTS for Inhibitors of Inflammasome Signaling: IL-1-beta AlphaLISA Primary Screen | THP-1 LPS/ATP IL-1B secretion, AlphaLISA, 16 h; stronger effect = lower value | activity change, % at 57.5 µM | 360,000 compounds, 4.7% hits; in the data active = activity change below about -50%; inconclusive = mostly about -30% to -49%
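THP-1 cells pretreated 1 hr with compounds (up to 57.5 uM final), then stimulated with LPS (250 ng/mL final) plus ATP (1.25 mM final); secreted IL-1B measured by AlphaLISA after 16 hr, decreased signal indicating inhibition.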
* = called active by the depositor; u = inconclusive; x = no result given; ! = repeats disagree; [ ] = another dose, or the depositor's remark. In the library only some 19% were active in any assay of this set; here they are far more common. Unless noted, calls come from the whole dose curve; as a rule, active = well fitted curve in the direction sought with a large enough effect; inconclusive = small, poorly fitted or top-dose-only effect, or another doubt; inactive = no such curve, though single readings can be large; an effect the other way counts as inactive or inconclusive. % is set by controls: 0 for no effect and ±100 for the full control effect.

SMILES	DT40 TDP1 no CPT	DT40 TDP1 CPT	TDP1 inh	Giardia killer	ELG1 DNA repair	IL1B secr inh
COc1ccc(CNC(=O)c2cnn(-c3ccc(C)cc3)c2-n2cccc2)cc1OC	16µM*	u	4%	x	x	x
CC(C)(C)c1cc(C(=O)NNc2ccc(OC(F)(F)F)cc2)n(Cc2ccccc2)n1	u	-29%	3%	-9	-4%	x
O=C(Nc1ccc(N2CCCC2)c(Cl)c1)c1ccc(Br)o1	u	18µM*	9%	-3	u	-27
C=CCN1C(=O)C(Cc2ccc(F)cc2)S/C1=N/N=C/c1cccs1 (centres undefined)	29µM*	-35%	-4%	4	-22%	-14
[O-]/[N+](=C/c1ccc(F)cc1)c1ccc(Cl)cc1	9.2µM*	16µM*	7%	-7	u	7
CN1/C(=C\C=[N+](C)c2ccccc2)C(C)(C)c2ccccc21	1.3µM*	1.2µM*	4%	-5	u	-95*
Cc1nn(-c2ccccc2)c2sc(C(=O)Nc3cccc(O)c3)cc12	23µM*	u	x	x	x	x
O=[N+]([O-])c1ccc(N/N=C2/CCCCC2c2ccccn2)cc1 (centres undefined)	-25%	-27%	7%	-10	-6%	-14
CN1CCN(c2ccccc2NC(=O)c2ccc([N+](=O)[O-])o2)CC1	9.2µM*	7.3µM*	-1%	-92*	9.2µM*	-9
O=C(Nc1cccc2c(=O)[nH][nH]c(=O)c12)c1ccc([N+](=O)[O-])cc1	-17%	8.2µM*	x	x	x	79
Cc1ccc(S[C@@H](CCN2CC[C@H](C(C)(C)C)CCC2=O)c2ccccc2)cc1	u	u	x	-20	-33%	-7
CCOC(=O)C(=O)NC1CC=CCC1c1ccc2c(c1)OCO2 (centres undefined)	-6%	3%	x	-12	x	-22
COc1ccc(-c2cc3nc(CCl)[nH]c(=O)c3s2)cc1	4.1µM*	4.6µM*	5%	u	u	-6
Cc1ccc2nc(SCC(=O)Nc3ccc4c(c3)CCC4)[nH]c2c1	u	18µM*	-2%	1	-3%	0
COc1ccccc1CNC(=O)c1ccc(NC2=NC3CS(=O)(=O)CC3S2)cc1 (centres undefined)	18%	-1%	5%	-15	1%	-15
CCOc1cccc(-c2cc(-c3n[nH]c(=S)n3CC)c3ccccc3n2)c1	u	-23%	12%	-11	-12%	2
CCOc1ccc(S(=O)(=O)N(CC(=O)NCCSc2ccc(C)cc2)c2ccccc2)cc1	-19%	-20%	x	x	x	x
O=C(CCCC1=NS(=O)(=O)c2ccccc2N1)NCCc1ccc(Cl)cc1	29%	-12%	4%	43	-4%	-11
CC1=C(C(=O)Nc2ccc(C(=O)NC(C)c3ccccc3)cc2)SCCO1 (centres undefined)	-23%	-11%	x	-3	0%	u
COc1ccc(CNS(=O)(=O)c2ccc(-c3cc(C)no3)cc2)cc1	-13%	-23%	1%	-29	-1%	14
CCn1c(O)c(C=NCc2ccccc2)sc1=S	u	-25%	10%	6	3%	-21
Cc1cc(C(=O)CN2C(=O)NC3(CCCc4ccccc43)C2=O)c(C)n1Cc1cccs1 (centres undefined)	u	16µM*	4%	12	-22%	u
N#C/C(=C\c1c(Oc2ccc(Br)cc2)nc2ccccn2c1=O)c1nc2ccccc2s1	16µM*	-73%	-3%	x	x	x
COC(=O)C[C@@H]1C=C[C@H](NS(=O)(=O)c2cccc(F)c2)[C@@H](CO)O1	-6%	9%	x	x	x	7
N#C/C(=C\N1CCCCC1)S(=O)(=O)c1ccc(Cl)cc1	-24%	-14%	x	-16	-7%	9
SMILES	DT40 TDP1 no CPT	DT40 TDP1 CPT	TDP1 inh	Giardia killer	ELG1 DNA repair	IL1B secr inh
Cc1cc(C)c(S(=O)(=O)N2CCN(C(=O)c3ccc(-n4cncn4)c([N+](=O)[O-])c3)CC2)c(C)c1	13µM*	u	1%	-9	-7%	-4
O=C(c1ccccc1)c1ccc2nc(-c3ccc(NC(=O)c4ccccc4Br)cc3)[nH]c2c1	u	u	3%	21	u	-6
CCC1CCCCN1CCCNC(=O)c1ccc2c(c1)N(Cc1cccc(C)c1)C(=O)c1ccccc1S2(=O)=O (centres undefined)	u	16µM*	1%	x	x	x
Cc1ccc(OCc2nc3ccccc3n2C(C(=O)Nc2c(C)cccc2C)C2CC2)cc1 (centres undefined)	u	u	x	x	x	-18
COC(=O)[C@]1(C)CCC[C@]2(C)c3ccc(C(C)C)cc3C(=O)CC12 (some centres undefined)	23µM*	u	-6%[56.1 µM]	x	x	x
Clc1ccc(-c2nnc(C34CC5CC(CC(C5)C3)C4)o2)cn1	29µM*	u	5%	-14	13%	20
COc1ccc(OCc2cc(C(=O)NCc3cccc(C)n3)no2)c(Cl)c1	-24%	-24%	2%	-1	u	-13
CN1C(=O)CN(CCN2CC(=O)N(C)C(=O)C2)CC1=O	5%	6%	x	x	x	6
Oc1[nH]c2ccc(Br)cc2c1N=Nc1ccc(C(F)(F)F)cn1	u	u	-5%	8	5%	-57*
CC(=O)N1c2ccc(S(=O)(=O)N3CCC(C(=O)Nc4cccc(Cl)c4C)CC3)cc2CC1C (centres undefined)	23µM*	15µM*	5%	x	x	x
COc1ccc(C2=NN3C(=O)c4c(ccc(OC)c4OC)C3C2)cc1 (centres undefined)	u	-29%	3%	-10	15%	-3
